LASV entry inh – blocks Lassa virus binding or cell entry. Lassa virus pseudotyped entry inhibition, cell-based qHTS. Potency, µM (titrated, usually from 49.2 µM), for inactives: top-dose activity change, negative = inhibition, most hits filed as inhibitors. actives 4.1% (n = 18,000). AID 720533
Marburg entry – Marburg virus entry inhibition. AID 720532. Potency, µM (doses to about 49.2 µM), for inactives: top-dose activity change, negative = inhibition, usual class: inhibitors. Marburg virus pseudotype entry/binding inhibition, cell-based. actives 6.5% (n = 18,000)
The depositor's hits bear a star; ! = a repeat was not active; [ ] = dose if it differs, or a comment. This is a sample that favours compounds with a hit; in the whole collection about 7.1% have one here. The call rests on the fitted dose curve; tested in HEK293 cells. On the % scale 0 is the no-effect control and ±100 the full control effect; potency means the concentration at half of the fitted maximal effect.

How did Nc1c(N=Nc2ccc(-c3ccc(N=Nc4cc(S(=O)(=O)O)c5ccccc5c4N)cc3)cc2)cc(S(=O)(=O)O)c2ccccc12 do in these assays?
LASV entry inh: 0%; Marburg entry: 13µM*

Results for C[C@@H]([C@H](O)c1ccc(O)cc1)N1CCC(Cc2ccccc2)CC1 ?
LASV entry inh: -8%; Marburg entry: inconclusive

What do the screens show for `CNc1ccc2oc(C[C@@H]3OC4(CC[C@@H]3C)O[C@H]([C@@H](C)C(=O)c3ccc[nH]3)[C@H](C)C[C@H]4C)nc2c1C(=O)O` (stereo not given in full)?
LASV entry inh: 2.8µM*; Marburg entry: 2.8µM*

Results for CC(=O)N[C@@H](CSC(=O)[C@]1([C@@H](O)C(C)C)NC(=O)[C@H](C)[C@@H]1O)C(=O)O ?
LASV entry inh: 3.5µM*; Marburg entry: inconclusive

How did CC(C)C[C@H]1COc2cc(F)ccc2S(=O)(=O)N1 do in these assays?
LASV entry inh: inconclusive; Marburg entry: -21%

Results for c1ccc2c(c1)CCCc1cc(NCCN3CCOCC3)nnc1-2 ?
LASV entry inh: 24%[17.8 µM]; Marburg entry: 5%[17.8 µM]

What do the screens show for `O=C(C[C@H]1C(=O)N(Cc2cccnc2)C[C@@H]1c1ccc(Br)cc1)Nc1ccc(Br)cc1`?
LASV entry inh: -27%; Marburg entry: -24%

Results for CCN1C(=O)NC(c2cccc(C(F)(F)F)c2)C(C(=O)OC)=C1C (stereo not given) ?
LASV entry inh: -4%[8.59 µM]; Marburg entry: 23%[8.59 µM]

Results for C[C@@H]1CCC2[C@@H](C)[C@@H](O)O[C@@H]3O[C@@]4(C)CC[C@@H]1[C@@]23OO4 (stereo not given in full) ?
LASV entry inh: 0.63µM*; Marburg entry: 1.3µM*

Results for COc1cc2ncn(-c3cc(OCc4ccccc4S(C)(=O)=O)c(C#N)s3)c2cc1OC ?
LASV entry inh: -9%; Marburg entry: inconclusive

Results for COc1ccc2c(c1OC)C(Cc1ccccc1)N1CCc3cc4c(cc3C1=C2)OCO4 (stereo not given) ?
LASV entry inh: 25µM*; Marburg entry: inconclusive

Results for Oc1ccc2c3c1O[C@H]1c4[nH]c5c(c4C[C@@]4(O)[C@@H](C2)N(CC2CC2)CC[C@]314)C[C@@]1(O)[C@H]2Cc3ccc(O)c4c3[C@@]1(CCN2CC1CC1)[C@H]5O4 ?
LASV entry inh: 8%; Marburg entry: -19%

What do the screens show for `C[C@H]1[C@H](c2ccccc2)Oc2cc(Br)ccc2S(=O)(=O)N1Cc1cccc(Cl)c1`?
LASV entry inh: 11%; Marburg entry: -34%

What do the screens show for `OCCOCCN1CCN(C2=Nc3ccccc3Sc3ccccc32)CC1`?
LASV entry inh: -24%; Marburg entry: -10%

How did COC(=O)C1=C(C)N(Cc2ccccc2)C(=NCCc2c[nH]c3ccccc23)NC1c1ccc(Br)cc1 (stereo not given) do in these assays?
LASV entry inh: -14%[8.59 µM]; Marburg entry: inconclusive

What do the screens show for `CC12C=C(C=Cc3ccccc3)C(C)(C1)C(c1ccccc1)CC2=O` (stereo not given)?
LASV entry inh: -11%[8.59 µM]; Marburg entry: -4%[8.59 µM]

What do the screens show for `CC/C(=C(/c1ccccc1)c1ccc(OCCN(C)C)cc1)c1ccccc1`?
Marburg entry: 3.2µM*

Results for COC(=O)C1=C(C(=O)OC)[C@@H]2N(C)c3ccccc3[C@@]23C[C@@H](CO)N(C(=O)NC2CCCCC2)C3=N1 ?
LASV entry inh: -3%[8.59 µM]; Marburg entry: -2%[8.59 µM]

How did CC(C)[C@@]1(NC(=O)[C@H]2CC3c4cccc5[nH]cc(c45)C[C@H]3N(C)C2)O[C@@]2(O)C3CCCN3C(=O)[C@@H](Cc3ccccc3)N2C1=O (stereo not given in full) do in these assays?
LASV entry inh: -16%; Marburg entry: 8.9µM*

Results for C#CCCCON=C1C[C@@H](O)[C@@H](O)[C@@H]2[C@H]3C(=O)N(C(C)(C)C)C(=O)[C@@H]3CC[C@H]12 ?
LASV entry inh: 4%[8.59 µM]; Marburg entry: 12%[8.59 µM]

Results for CSc1ncnc2c1ncn2C1OC(CO)C(O)C1O (stereo not given) ?
LASV entry inh: 0.35µM*; Marburg entry: 0.5µM*

What do the screens show for `COc1ccc(CN2CCOc3ccc(CN4CCC(Oc5cccnc5)CC4)cc3C2)c(F)c1`?
LASV entry inh: -8%; Marburg entry: 11µM*

How did C=CC[C@@H]1C=C(C(=O)OC)N(C(=O)C(F)(F)F)[C@@H](c2ccccc2Br)[C@@H]1C do in these assays?
LASV entry inh: 3%[8.59 µM]; Marburg entry: 9%[8.59 µM]

How did Cc1cccc(C(=O)N2CCC(=O)N([C@H](COCc3ccccc3)Cc3ccccc3)CC2)c1 do in these assays?
LASV entry inh: inconclusive; Marburg entry: -19%

What do the screens show for `N=C(N)SCCc1ccc(OCc2ccc([N+](=O)[O-])cc2)cc1`?
LASV entry inh: -15%; Marburg entry: 14µM*

Results for CO/N=C(\C(=O)N[C@@H]1C(=O)N2C(C(=O)O)=C(CSc3nnnn3C)CS[C@H]12)c1csc(N)n1 ?
LASV entry inh: -2%; Marburg entry: 25%

What do the screens show for `CCOC(=O)CN1C(=O)C2(CC(C)=C[C@@H](C)O2)c2c(Br)cccc21` (stereo not given in full)?
LASV entry inh: 32%[8.59 µM]; Marburg entry: 3%[8.59 µM]

What do the screens show for `CCOC(=O)C1=CN(CCC=C(C)C)C(=O)NC1c1ccccc1` (stereo not given)?
LASV entry inh: -16%[8.59 µM]; Marburg entry: 7%[8.59 µM]

Results for OCCN1CCN(CCCN2c3ccccc3C=Cc3ccccc32)CC1 ?
LASV entry inh: 25µM*!; Marburg entry: 11µM*

What do the screens show for `C1CCC(C(C[C@@H]2CCCCN2)C2CCCCC2)CC1`?
LASV entry inh: -26%[17.8 µM]; Marburg entry: 7.9µM*

How did C[C@@H]1C=CCC(=O)N[C@@H](c2ccccc2)[C@H](C)C=CCC(=O)N[C@@H]1c1ccccc1 do in these assays?
LASV entry inh: -1%[8.59 µM]; Marburg entry: 12%[8.59 µM]

What do the screens show for `COC(=O)C1=C(C(=O)OC)[C@@H]2Nc3ccccc3[C@@]23C[C@@H](C(=O)OC)N(C(=O)Nc2ccc(C(F)(F)F)cc2)C3=N1`?
LASV entry inh: -16%[8.59 µM]; Marburg entry: -15%[8.59 µM]

Results for COC(=O)C1=C(C)N(Cc2ccccc2)C(=NCCc2cccnc2)NC1c1ccc(Br)cc1 (stereo not given) ?
LASV entry inh: -4%[8.59 µM]; Marburg entry: 4%[8.59 µM]

What do the screens show for `CCCC=Cc1ccc(CN2C(C)C(=O)N(Cc3cn(CCOCOC)nn3)CCS2(=O)=O)cc1` (stereo not given)?
Marburg entry: -15%

What do the screens show for `Cc1ccc(CN2CC(N3CCN(Cc4cccc(C)c4)CC3)CS2(=O)=O)cc1` (stereo not given)?
LASV entry inh: 10%; Marburg entry: 20%

How did Cc1cc2c(C(C)C)c(O)c(O)c(C=O)c2c(O)c1-c1c(C)cc2c(C(C)C)c(O)c(O)c(C=O)c2c1O do in these assays?
LASV entry inh: 11µM*; Marburg entry: 20µM*

How did CN1CCN(CCC(=O)N2c3ccccc3Sc3ccc(C(F)(F)F)cc32)CC1 do in these assays?
LASV entry inh: inconclusive; Marburg entry: 16µM*

What do the screens show for `C[C@H]1CC[C@H]2C(=O)N(Cc3ccccc3)C[C@H](O)CN2[C@H]1c1cccc(Br)c1`?
Marburg entry: -5%[8.59 µM]

How did CC(=O)Oc1ccc(C2(c3ccc(OC(C)=O)cc3)Oc3ccccc3NC2=O)cc1 do in these assays?
LASV entry inh: 10µM*; Marburg entry: -21%

What do the screens show for `COC(=O)c1cc2c(s1)-c1ccccc1OC2`?
LASV entry inh: 2%; Marburg entry: 33%

How did CC1(C)CCC2=C(O1)c1ccccc1C(=O)C2=O do in these assays?
LASV entry inh: 7.1µM*; Marburg entry: 11µM*

What do the screens show for `O=C(c1ccc(Br)cc1)N1[C@H](COCc2ccccc2)C=CS1(=O)=O`?
LASV entry inh: -8%; Marburg entry: 26%

What do the screens show for `COc1ccccc1CNc1ncncc1-c1ccccc1CN(C)C`?
LASV entry inh: -22%; Marburg entry: inconclusive

What do the screens show for `CC(=O)C1=C(C)N(Cc2ccccc2)C(=O)NC1c1ccco1` (stereo not given)?
Marburg entry: 2%[8.59 µM]

What do the screens show for `CC(=O)OC1CC(OC(C)=O)[C@]2(C)C(CC(=O)[C@]3(C)C2CC[C@@]2(C)C(c4ccoc4)OC(=O)C4O[C@@]423)C1(C)C` (stereo not given in full)?
LASV entry inh: -17%; Marburg entry: 5%
